Results taken from the supplement of paper PMC4466140.

Tests used:
Assay in all cases: SPOT peptide array binding signal intensity (averaged, normalized) (arbitrary units (background-subtracted, floor 0; scale differs between SH3 domains)); higher = stronger binding of the SH3 domain to the peptide
CaNbp2 = target: CaNbp2
Method in brief: (§1)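 The binding signal is the normalized, background-subtracted spot intensity averaged over replicates; its arbitrary units differ between domains. It was obtained by incubating 10 μg/ml GST-fused SH3 domains from four yeast species overnight at 4°C in TBS-based blocking buffer on cellulose membranes with synthetic 15-mer peptides, cysteines replaced by serines, then detecting with anti-GST antibody, HRP anti-mouse secondary and luminol.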

CaRvs167 = target: CaRvs167
Method in brief: as §1

CaRvs167-3 = target: CaRvs167-3
Method in brief: as §1

CaSho1 = target: CaSho1
Method in brief: as §1

CaSla1-D1-D2 = target: CaSla1-D1-D2
Method in brief: as §1

CaSla1-D3 = target: CaSla1-D3
Method in brief: as §1

ScAbp1 = target: ScAbp1
Method in brief: as §1

ScBbc1 = target: ScBbc1
Method in brief: as §1

ScBem1-D1 = target: ScBem1-D1
Method in brief: as §1

ScBzz1-D1 = target: ScBzz1-D1
Method in brief: as §1

ScBzz1-D2 = target: ScBzz1-D2
Method in brief: as §1

ScCyk3 = target: ScCyk3
Method in brief: as §1

ScFus1 = target: ScFus1
Method in brief: as §1

ScHof1 = target: ScHof1
Method in brief: as §1

ScHse1 = target: ScHse1
Method in brief: as §1

ScLsb1 = target: ScLsb1
Method in brief: as §1

ScLsb2 = target: ScLsb2
Method in brief: as §1

ScLsb3 = target: ScLsb3
Method in brief: as §1

ScLsb4 = target: ScLsb4
Method in brief: as §1

ScMyo3 = target: ScMyo3
Method in brief: as §1

ScMyo5 = target: ScMyo5
Method in brief: as §1

ScNbp2 = target: ScNbp2
Method in brief: as §1

ScPex13 = target: ScPex13
Method in brief: as §1

ScRvs167 = target: ScRvs167
Method in brief: as §1

ScSho1 = target: ScSho1
Method in brief: as §1

ScSla1-D1-D2 = target: ScSla1-D1-D2
Method in brief: as §1

ScSla1-D3 = target: ScSla1-D3
Method in brief: as §1

SpAbp1-D1 = target: SpAbp1-D1
Method in brief: as §1

SpBbc1 = target: SpBbc1
Method in brief: as §1

SpBzz1-D1 = target: SpBzz1-D1
Method in brief: as §1

SpBzz1-D2 = target: SpBzz1-D2
Method in brief: as §1

SpCyk3 = target: SpCyk3
Method in brief: as §1

SpHof1 = target: SpHof1
Method in brief: as §1

SpHof1-2 = target: SpHof1-2
Method in brief: as §1

SpHof1-3 = target: SpHof1-3
Method in brief: as §1

SpHse1 = target: SpHse1
Method in brief: as §1

SpLsb1 = target: SpLsb1
Method in brief: as §1

SpLsb4 = target: SpLsb4
Method in brief: as §1

SpMyo1 = target: SpMyo1
Method in brief: as §1

SpNbp2 = target: SpNbp2
Method in brief: as §1

SpPex13 = target: SpPex13
Method in brief: as §1

SpRvs167 = target: SpRvs167
Method in brief: as §1

SpSla1-D1-D2 = target: SpSla1-D1-D2
Method in brief: as §1

SpSla1-D3 = target: SpSla1-D3
Method in brief: as §1

AgAbp1 = target: AgAbp1
Method in brief: as §1

AgBbc1 = target: AgBbc1
Method in brief: as §1

AgBem1-D1 = target: AgBem1-D1
Method in brief: as §1

AgBzz1-D1 = target: AgBzz1-D1
Method in brief: as §1

AgBzz1-D2 = target: AgBzz1-D2
Method in brief: as §1

AgCyk3 = target: AgCyk3
Method in brief: as §1

AgFus1 = target: AgFus1
Method in brief: as §1

AgHof1 = target: AgHof1
Method in brief: as §1

AgHse1 = target: AgHse1
Method in brief: as §1

AgLsb1 = target: AgLsb1
Method in brief: as §1

AgLsb4 = target: AgLsb4
Method in brief: as §1

AgMyo5 = target: AgMyo5
Method in brief: as §1

AgNbp2 = target: AgNbp2
Method in brief: as §1

AgRvs167 = target: AgRvs167
Method in brief: as §1

AgSho1 = target: AgSho1
Method in brief: as §1

AgSla1-D1-D2 = target: AgSla1-D1-D2
Method in brief: as §1

AgSla1-D3 = target: AgSla1-D3
Method in brief: as §1

CaAbp1-D1 = target: CaAbp1-D1
Method in brief: as §1

CaAbp1-D2 = target: CaAbp1-D2
Method in brief: as §1

CaBbc1 = target: CaBbc1
Method in brief: as §1

CaBem1-D1 = target: CaBem1-D1
Method in brief: as §1

CaBzz1-D1 = target: CaBzz1-D1
Method in brief: as §1

CaBzz1-D2 = target: CaBzz1-D2
Method in brief: as §1

CaCyk3 = target: CaCyk3
Method in brief: as §1

CaFus1 = target: CaFus1
Method in brief: as §1

CaHof1 = target: CaHof1
Method in brief: as §1

CaHse1 = target: CaHse1
Method in brief: as §1

CaLsb1 = target: CaLsb1
Method in brief: as §1

CaLsb4 = target: CaLsb4
Method in brief: as §1

CaMyo5 = target: CaMyo5
Method in brief: as §1

QTMRQAPKRPDADVA
SPOT peptide array binding signal intensity (CaNbp2): 1450 | SPOT peptide array binding signal intensity (CaRvs167): 163 | SPOT peptide array binding signal intensity (CaRvs167-3): 0.75 | SPOT peptide array binding signal intensity (CaSho1): 1860 | SPOT peptide array binding signal intensity (CaSla1-D1-D2): 553 | SPOT peptide array binding signal intensity (CaSla1-D3): 650 | SPOT peptide array binding signal intensity (ScAbp1): 7 | SPOT peptide array binding signal intensity (ScBbc1): 68.5 | SPOT peptide array binding signal intensity (ScBem1-D1): 1 | SPOT peptide array binding signal intensity (ScBzz1-D1): 6 | SPOT peptide array binding signal intensity (ScBzz1-D2): 27 | SPOT peptide array binding signal intensity (ScCyk3): 4 | SPOT peptide array binding signal intensity (ScFus1): 1110 | SPOT peptide array binding signal intensity (ScHof1): 0.5 | SPOT peptide array binding signal intensity (ScHse1): 84.5 | SPOT peptide array binding signal intensity (ScLsb1): 78 | SPOT peptide array binding signal intensity (ScLsb2): 29.5 | SPOT peptide array binding signal intensity (ScLsb3): 961 | SPOT peptide array binding signal intensity (ScLsb4): 524 | SPOT peptide array binding signal intensity (ScMyo3): 227 | SPOT peptide array binding signal intensity (ScMyo5): 47.5 | SPOT peptide array binding signal intensity (ScNbp2): 3190 | SPOT peptide array binding signal intensity (ScPex13): 766 | SPOT peptide array binding signal intensity (ScRvs167): 136 | SPOT peptide array binding signal intensity (ScSho1): 930 | SPOT peptide array binding signal intensity (ScSla1-D1-D2): 690 | SPOT peptide array binding signal intensity (ScSla1-D3): 700 | SPOT peptide array binding signal intensity (SpAbp1-D1): 66 | SPOT peptide array binding signal intensity (SpBbc1): 42.5 | SPOT peptide array binding signal intensity (SpBzz1-D1): 188 | SPOT peptide array binding signal intensity (SpBzz1-D2): 512 | SPOT peptide array binding signal intensity (SpCyk3): 3 | SPOT peptide array binding signal intensity (SpHof1): 51.5 | SPOT peptide array binding signal intensity (SpHof1-2): 27.5 | SPOT peptide array binding signal intensity (SpHof1-3): 32.8 | SPOT peptide array binding signal intensity (SpHse1): 240 | SPOT peptide array binding signal intensity (SpLsb1): 34 | SPOT peptide array binding signal intensity (SpLsb4): 990 | SPOT peptide array binding signal intensity (SpMyo1): 229 | SPOT peptide array binding signal intensity (SpNbp2): 847 | SPOT peptide array binding signal intensity (SpPex13): 35 | SPOT peptide array binding signal intensity (SpRvs167): 188 | SPOT peptide array binding signal intensity (SpSla1-D1-D2): 11 | SPOT peptide array binding signal intensity (SpSla1-D3): 491

PPLPRAPPVPPATFE
SPOT peptide array binding signal intensity (AgAbp1): 16 | SPOT peptide array binding signal intensity (AgBbc1): 0.5 | SPOT peptide array binding signal intensity (AgBem1-D1): 40.5 | SPOT peptide array binding signal intensity (AgBzz1-D1): 18 | SPOT peptide array binding signal intensity (AgBzz1-D2): ≤ 0 | SPOT peptide array binding signal intensity (AgCyk3): 0.5 | SPOT peptide array binding signal intensity (AgFus1): ≤ 0 | SPOT peptide array binding signal intensity (AgHof1): 43.2 | SPOT peptide array binding signal intensity (AgHse1): 15 | SPOT peptide array binding signal intensity (AgLsb1): 17.2 | SPOT peptide array binding signal intensity (AgLsb4): ≤ 0 | SPOT peptide array binding signal intensity (AgMyo5): 434 | SPOT peptide array binding signal intensity (AgNbp2): 107 | SPOT peptide array binding signal intensity (AgRvs167): ≤ 0 | SPOT peptide array binding signal intensity (AgSho1): 6 | SPOT peptide array binding signal intensity (AgSla1-D1-D2): 5 | SPOT peptide array binding signal intensity (AgSla1-D3): ≤ 0 | SPOT peptide array binding signal intensity (CaAbp1-D1): 21.5 | SPOT peptide array binding signal intensity (CaAbp1-D2): 20 | SPOT peptide array binding signal intensity (CaBbc1): 79.2 | SPOT peptide array binding signal intensity (CaBem1-D1): 23 | SPOT peptide array binding signal intensity (CaBzz1-D1): 243 | SPOT peptide array binding signal intensity (CaBzz1-D2): 39.5 | SPOT peptide array binding signal intensity (CaCyk3): 1.5 | SPOT peptide array binding signal intensity (CaFus1): 47 | SPOT peptide array binding signal intensity (CaHof1): 1.5 | SPOT peptide array binding signal intensity (CaHse1): ≤ 0 | SPOT peptide array binding signal intensity (CaLsb1): ≤ 0 | SPOT peptide array binding signal intensity (CaLsb4): ≤ 0 | SPOT peptide array binding signal intensity (CaMyo5): 104 | SPOT peptide array binding signal intensity (CaNbp2): 1100 | SPOT peptide array binding signal intensity (CaRvs167): ≤ 0 | SPOT peptide array binding signal intensity (CaRvs167-3): ≤ 0 | SPOT peptide array binding signal intensity (CaSho1): 14 | SPOT peptide array binding signal intensity (CaSla1-D1-D2): 2 | SPOT peptide array binding signal intensity (CaSla1-D3): 1 | SPOT peptide array binding signal intensity (ScAbp1): 4.5 | SPOT peptide array binding signal intensity (ScBbc1): ≤ 0 | SPOT peptide array binding signal intensity (ScBem1-D1): ≤ 0 | SPOT peptide array binding signal intensity (ScBzz1-D1): 4.5 | SPOT peptide array binding signal intensity (ScBzz1-D2): ≤ 0 | SPOT peptide array binding signal intensity (ScCyk3): ≤ 0 | SPOT peptide array binding signal intensity (ScFus1): 11 | SPOT peptide array binding signal intensity (ScHof1): 241 | SPOT peptide array binding signal intensity (ScHse1): ≤ 0 | SPOT peptide array binding signal intensity (ScLsb1): 1 | SPOT peptide array binding signal intensity (ScLsb2): 11 | SPOT peptide array binding signal intensity (ScLsb3): 84 | SPOT peptide array binding signal intensity (ScLsb4): ≤ 0 | SPOT peptide array binding signal intensity (ScMyo3): 1100 | SPOT peptide array binding signal intensity (ScMyo5): 463 | SPOT peptide array binding signal intensity (ScNbp2): 200 | SPOT peptide array binding signal intensity (ScPex13): 95 | SPOT peptide array binding signal intensity (ScRvs167): 33.5 | SPOT peptide array binding signal intensity (ScSho1): 81 | SPOT peptide array binding signal intensity (ScSla1-D1-D2): ≤ 0 | SPOT peptide array binding signal intensity (ScSla1-D3): ≤ 0 | SPOT peptide array binding signal intensity (SpAbp1-D1): 7 | SPOT peptide array binding signal intensity (SpBbc1): 1 | SPOT peptide array binding signal intensity (SpBzz1-D1): 566 | SPOT peptide array binding signal intensity (SpBzz1-D2): 23.2 | SPOT peptide array binding signal intensity (SpCyk3): ≤ 0 | SPOT peptide array binding signal intensity (SpHof1): 1 | SPOT peptide array binding signal intensity (SpHof1-2): 707 | SPOT peptide array binding signal intensity (SpHof1-3): 125 | SPOT peptide array binding signal intensity (SpHse1): 30.8 | SPOT peptide array binding signal intensity (SpLsb1): 1.75 | SPOT peptide array binding signal intensity (SpLsb4): ≤ 0 | SPOT peptide array binding signal intensity (SpMyo1): 422 | SPOT peptide array binding signal intensity (SpNbp2): 17 | SPOT peptide array binding signal intensity (SpPex13): ≤ 0 | SPOT peptide array binding signal intensity (SpRvs167): 88 | SPOT peptide array binding signal intensity (SpSla1-D1-D2): 3 | SPOT peptide array binding signal intensity (SpSla1-D3): ≤ 0
